Experimental data as given in ChEMBL document CHEMBL3988442, “University of Dundee, Small-Polar-MMV Screening Library” (2021).
Out of some 48,000 compounds screened, about 13,000 (27%) showed an effect of 50% or more. The list shows a part of the results.

tested on: Wolbachia pipientis; assay: Anti-Wolbachia Cell-Based Screen; assay type: functional; parameters: scale not given: in the data most compounds retested in dose-response had high values; conditions: 5 µM

SMILES	Percent Effect [%]
CN(CC(=O)N1CC(C)(C)[C@](O)(C2CC2)C1)Cc1ccncc1	-13.6
O=C(O)[C@@]12CN(c3cnccn3)C[C@@H]1CN(C1CCOCC1)C2	-13.72
CC(=O)N(C)c1nc(CN2CCCCC2Cn2cncn2)cs1 (stereo unspecified)	-7.447
CCN(CC1CCCO1)C(=O)Nc1cc(C(=O)OC)ccc1F (stereo unspecified)	-7.432
CC(=O)NCC(=O)N1CCN(CCN(C)C)c2ncccc2C1.O=C(O)C(F)(F)F.O=C(O)C(F)(F)F	-13.2
O=C(Nc1ccccc1)C1=NOC2(CCCN(C(=O)C3CCCC3)C2)C1 (stereo unspecified)	104.4
COC(=O)c1ccccc1NS(=O)(=O)c1c(C)nn(C)c1C	21.66
COCCN(Cc1cccs1)c1nc(CCN)nc2ccccc12	106.1
CCn1ccnc1CN1CCN(CC(O)Cn2cccn2)CC1 (stereo unspecified)	-2.692
CNC(=O)[C@@H]1[C@@H](c2ccccc2)CN2CCN(Cc3ccco3)C[C@H]12	101.4
Clc1ccccc1Cn1cc(CNC2CCc3ncnn3C2)cn1 (stereo unspecified)	121.3
CC(C(=O)NCc1ccnc(Oc2ccc(F)cc2)c1)n1cncn1 (stereo unspecified)	-19.79
COC(=O)c1cccc(C(=O)N2CCN(c3ccc(Cl)cc3)CC2)n1	100.8
NC(=O)C(NC(=O)COC1CCCC1)c1ccccc1 (stereo unspecified)	-1.81
CCC1c2ccsc2CCN1C(=O)NCc1ccccn1 (stereo unspecified)	11.42
CN(Cc1ccco1)C(=O)CN1CCCC(Cn2cncn2)C1 (stereo unspecified)	5.962
CCc1c(C(=O)O)nnn1-c1ccc(C)cc1C	82.86
Cc1ccc(C)c(CS(=O)(=O)CC(=O)NC(C)c2ccc(F)cc2F)c1 (stereo unspecified)	34.69
CN(C)C(=O)COC[C@H]1CC[C@@H]2[C@@H](CCN2Cc2ccco2)O1.O=C(O)C(F)(F)F	91.23
COCc1nnc2n1CCN(Cc1ccoc1)C2.O=C(O)C(F)(F)F	-3.646
Cc1cc(C)cc(OCCC(=O)N2CCCC(n3cncn3)C2)c1 (stereo unspecified)	-4.983
CS(=O)(=O)N1CCC(C(=O)NC(Cc2ccsc2)c2ccccn2)CC1 (stereo unspecified)	-12.55
CS(=O)(=O)N1CCN(CC(O)COc2ccc(Cl)cc2)CC1 (stereo unspecified)	153.2
Cc1cnc(N2CCCC3(CCOCC3)C2)nc1	109.2
Cc1ccoc1C(=O)NC1CCN(C(=O)Nc2ccccn2)CC1	143.8
Cn1cc(-c2cc(C(F)F)n3nc(CCC(=O)O)nc3n2)cn1	133.7

SMILES	Percent Effect [%]
Cc1noc(C2CN(CC(=O)NCC3CCCO3)C2)n1 (stereo unspecified)	9.756
CSCc1noc(Cn2ccc3ccccc3c2=O)n1	6.504
Cc1cnc(NCc2ccc(S(=O)(=O)N(C)C(C)C)cc2)nc1C	-3.312
CCC1CN(C(=O)c2ccc(Cl)cc2O)CCN1C(C)C (stereo unspecified)	-0.08814
COCC1CN(CC2CC2)Cc2nn(C)cc21.O=C(O)C(F)(F)F (stereo unspecified)	-11.2
Cc1nc(CN2CCCC(CCc3ccccc3F)C2)c[nH]1 (stereo unspecified)	15.72
CC(C)NCc1cccnc1N1CCN(c2ccccn2)CC1	-3.713
CNc1nc2c(c(C(=O)N3CCCC3)n1)CN(Cc1nccn1C)CC2	14.28
CCCc1ccc(OCCNCc2ccco2)c(OC)c1.Cl	-10.12
O=C(NCCc1ccn(-c2ccc(F)cc2)n1)C1CCCO1 (stereo unspecified)	-8.284
COCCN1CCC2(CC1)CC(Nc1ccc(C)nn1)CO2.O=C(O)C(F)(F)F (stereo unspecified)	-23.59
Cn1cnc2c1CCN(Cc1noc(-c3ccccc3)n1)C2	2.267
c1cc(-c2cncc(C3CCNCC3)n2)n[nH]1	120.5
CCCn1nc2c(cc1=O)CN(Cc1ccccn1)CC2	-24.61
COc1ccc2nc(CNC(=O)c3cc(C(C)C)no3)[nH]c2c1	-7.08
COc1cc(CN(Cc2ccccn2)CC(C)C)cc2c1OCO2	-37.75
CNC(=O)C(C)NC(=O)c1cc(COc2ccc(OC)cc2Cl)[nH]n1 (stereo unspecified)	-6.822
CC(C)CC(C)NCc1cccnc1N1CCN(c2ccccn2)CC1 (stereo unspecified)	-4.161
Cc1ccc(CN2CCc3nc(C(C)C)nc(O)c3CC2)s1	101.1
CCn1cnnc1CNC(=O)N1CCN(c2cccc(C)c2)CC1	81.4
CCCn1nnnc1CSCc1cn2c(C)cccc2n1	8.521
O=C1N(c2ccc(Cl)cc2)Cc2nc(=O)[nH]n21	-10.7
CN(Cc1ccccc1-n1cccn1)C[C@@H]1CCCN2CCCC[C@H]12	-7.431
CC(C)c1nc(C2CCCN2C(=O)c2cnc[nH]2)no1 (stereo unspecified)	-3.664
Cc1cccc(-n2nc(CC(C)C)nc2CCC(=O)N(C)C)c1	1.155
